# Assay results taken from PubChem BioAssay.
# Calls of active or inactive are those of the source.
# Experiments:
# [1] = optical density shifts of acrAB sulA E. coli – strain DRC41, OD650, 48 h, E. coli filamentation inducer project, primary screen (AID 1152); conditions: higher = more signal, called active from +8 up or from −8 down;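 also: E. coli MC1000 strain DRC41 lacking acrAB efflux pump and sulA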
# [2] = probe aLefty1 binding on compound microarray – biochemical, small-molecule microarray, 635/667 nm fluorescence, primary screen (AID 1153); conditions: higher = more signal;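 also: score merges spot fluorescence with signal-to-noise ratio from the scanned slide images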
# [3] = plasmodial surface anion channel blockers, osmotic lysis – cell-based, P. falciparum Indochina, OD700, 1 h, primary screen (AID 1154); conditions: P. falciparum Indochina infected RBC osmotic lysis, higher = more signal, called active from +8 up or from −8 down
# [4] = plasmodial surface anion channel blockers, osmotic lysis – cell-based, P. falciparum Indochina, OD700, 2 h, primary screen (AID 1155);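 also: lysis reports solute entry through the parasite surface anion channel PSAC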; conditions: P. falciparum Indochina infected erythrocytes, higher = more signal, called active from +8 up or from −8 down
# [5] = changes in parasitized red cell lysis, either direction – P. falciparum Indochina, OD700, 3 h, PSAC antagonist project, primary screen (AID 1156); conditions: P. falciparum-infected erythrocytes, osmotic lysis, higher = more signal, called active from +8 up or from −8 down
# [6] = plasmodial surface anion channel blockers, osmotic lysis – cell-based, P. falciparum Indochina, OD700, 18 h, primary screen (AID 1157); conditions: P. falciparum Indochina infected erythrocytes, osmotic lysis OD700, 18 h; higher = more signal, called active from +8 up or from −8 down
# [7] = S6 kinase pathway phospho-S6 level changes – cell-based, A549, cytoblot, luminescence, serum-stimulated, primary screen (AID 1158); conditions: 5 h, higher = more signal;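 also: serum-stimulated A549 lung adenocarcinoma cells; signal is phosphorylated S6 detected by cytoblot immunostaining with HRP secondary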
# [8] = target: NADPH oxidase 2 (Homo sapiens) (UniProt P04839); experiment: compounds shifting NOX2 Amplex Red fluorescence – cell-based, HEK293-NOX2, PMA-stimulated, NOX inhibitor project, primary screen (AID 1159); conditions: 45 min, higher = more signal, called active from +8 up or from −8 down; also: test concentration not given here
# Chain of NADPH oxidase 2 (Homo sapiens) (P04839 whole entry, looked up): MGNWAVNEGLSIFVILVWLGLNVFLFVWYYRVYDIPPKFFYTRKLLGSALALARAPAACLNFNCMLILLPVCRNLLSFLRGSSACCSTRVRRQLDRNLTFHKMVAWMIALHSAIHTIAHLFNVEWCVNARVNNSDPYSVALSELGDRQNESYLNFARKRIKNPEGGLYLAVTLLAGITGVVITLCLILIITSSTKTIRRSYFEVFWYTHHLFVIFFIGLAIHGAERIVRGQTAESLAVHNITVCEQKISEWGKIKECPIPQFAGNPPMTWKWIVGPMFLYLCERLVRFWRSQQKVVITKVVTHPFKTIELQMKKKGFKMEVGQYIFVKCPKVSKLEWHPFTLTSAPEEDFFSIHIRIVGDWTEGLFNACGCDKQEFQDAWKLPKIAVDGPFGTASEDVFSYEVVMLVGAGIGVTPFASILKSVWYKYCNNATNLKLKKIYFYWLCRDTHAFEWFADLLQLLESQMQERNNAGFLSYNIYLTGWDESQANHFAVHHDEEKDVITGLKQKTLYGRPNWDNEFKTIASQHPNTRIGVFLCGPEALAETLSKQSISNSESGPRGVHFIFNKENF
# [9] = target: NADPH oxidase 4 (Homo sapiens) (UniProt Q9NPH5); experiment: compounds shifting NOX4 Amplex Red fluorescence – cell-based, HEK293-NOX4, tetracycline-induced, NOX inhibitor project, primary screen (AID 1160); conditions: HEK293-NOX4, Amplex Red H2O2 fluorescence, 45 min; higher = more signal, called active from +8 up or from −8 down
# Chain of NADPH oxidase 4 (Homo sapiens) (Q9NPH5 whole entry, looked up): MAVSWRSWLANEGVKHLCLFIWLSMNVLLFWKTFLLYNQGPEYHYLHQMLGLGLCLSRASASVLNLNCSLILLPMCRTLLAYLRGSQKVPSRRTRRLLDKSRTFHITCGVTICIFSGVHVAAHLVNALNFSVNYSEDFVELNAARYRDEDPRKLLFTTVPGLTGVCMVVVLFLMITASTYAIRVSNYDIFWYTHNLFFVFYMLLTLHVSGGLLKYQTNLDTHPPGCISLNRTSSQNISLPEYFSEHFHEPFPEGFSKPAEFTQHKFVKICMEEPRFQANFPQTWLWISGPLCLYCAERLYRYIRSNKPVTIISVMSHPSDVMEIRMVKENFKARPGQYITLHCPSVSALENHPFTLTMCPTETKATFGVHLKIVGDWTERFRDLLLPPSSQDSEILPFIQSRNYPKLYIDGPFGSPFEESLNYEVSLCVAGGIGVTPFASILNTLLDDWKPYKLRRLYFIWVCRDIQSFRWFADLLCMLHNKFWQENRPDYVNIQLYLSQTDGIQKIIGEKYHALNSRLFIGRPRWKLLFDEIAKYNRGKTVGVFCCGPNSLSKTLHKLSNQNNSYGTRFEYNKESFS
# [10] = target: NADPH oxidase 5 (Homo sapiens) (UniProt Q96PH1); experiment: compounds shifting NOX5 Amplex Red fluorescence – cell-based, HEK293-NOX5, NOX inhibitor project, primary screen (AID 1161); conditions: HEK293-NOX5, ionomycin, 45 min, higher = more signal
# Chain of NADPH oxidase 5 (Homo sapiens) (Q96PH1 whole entry, looked up): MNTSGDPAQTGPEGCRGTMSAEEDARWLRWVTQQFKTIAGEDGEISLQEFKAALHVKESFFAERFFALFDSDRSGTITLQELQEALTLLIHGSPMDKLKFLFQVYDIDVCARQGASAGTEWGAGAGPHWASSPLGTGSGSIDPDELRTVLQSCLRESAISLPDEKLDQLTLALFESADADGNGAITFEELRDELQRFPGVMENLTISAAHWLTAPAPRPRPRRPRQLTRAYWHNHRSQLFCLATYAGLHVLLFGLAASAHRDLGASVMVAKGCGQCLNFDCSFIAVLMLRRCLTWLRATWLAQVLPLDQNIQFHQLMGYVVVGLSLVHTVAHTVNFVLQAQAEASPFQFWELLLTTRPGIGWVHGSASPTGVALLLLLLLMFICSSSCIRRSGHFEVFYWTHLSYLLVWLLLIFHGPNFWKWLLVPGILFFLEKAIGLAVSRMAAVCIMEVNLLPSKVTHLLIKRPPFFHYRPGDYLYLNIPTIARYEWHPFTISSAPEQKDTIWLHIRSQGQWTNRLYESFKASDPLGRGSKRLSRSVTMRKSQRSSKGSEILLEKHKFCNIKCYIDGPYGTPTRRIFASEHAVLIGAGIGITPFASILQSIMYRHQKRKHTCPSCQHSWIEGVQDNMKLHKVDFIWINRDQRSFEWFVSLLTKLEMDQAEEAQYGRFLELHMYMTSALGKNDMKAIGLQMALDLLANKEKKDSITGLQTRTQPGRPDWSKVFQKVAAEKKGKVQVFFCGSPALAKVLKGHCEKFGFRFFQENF
# [11] = compound effects on lung adenocarcinoma cell viability – A549, calcein-AM fluorescence, 48 h, basal, profiling panel (AID 1162); conditions: higher = more signal; also: test concentration not given here
# [12] = compound effects on differentiated 3T3-L1 adipocyte viability – cell-based, 3T3-L1 adipocytes, calcein-AM fluorescence, 48 h, basal, profiling panel (AID 1163); conditions: 3T3-L1 adipocytes viability, higher = more signal; also: test concentration not given here
# [13] = compound effects on hepatocellular carcinoma cell viability – HepG2, calcein-AM fluorescence, 48 h, basal, profiling panel (AID 1164); conditions: higher = more signal; also: test concentration not given here
# [14] = compound effects on multiple myeloma cell viability – MM1S, calcein-AM fluorescence, 48 h, basal, profiling panel (AID 1165); conditions: higher = more signal; also: test concentration not given here
# [15] = calcein-AM signal in unstimulated myeloma cells – cell-based, calcein-AM fluorescence, 48 h, PK04 Diversity Set, profiling panel (AID 1166); conditions: RPMI8226 myeloma viability, higher = more signal;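 also: cells grown under basal conditions without added stimulus; test concentration not given here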
# [16] = JC-1 mitochondrial signal, unstimulated HepG2 cells – cell-based, JC-1 fluorescence, 24 h, 100 nL compound, profiling panel (AID 1167); conditions: HepG2 mitochondrial potential, higher = more signal; also: test concentration not given here
# [17] = JC-1 mitochondrial signal, unstimulated adipocytes – cell-based, JC-1 fluorescence, 3T3-L1 adipocytes, 24 h, 100 nL compound, profiling panel (AID 1168); conditions: JC-1 mitochondrial fluorescence, higher = more signal, called active from +8 up or from −8 down; also: test concentration not given here
# [18] = JC-1 mitochondrial signal, unstimulated myeloma cells – cell-based, JC-1 fluorescence, RPMI8226, 24 h, 100 nL compound, profiling panel (AID 1169); conditions: JC-1 mitochondrial potential fluorescence, higher = more signal; also: test concentration not given here
# [19] = JC-1 mitochondrial signal, unstimulated MM1S myeloma – cell-based, JC-1 fluorescence, 24 h, 100 nL compound, profiling panel (AID 1170); conditions: MM1S mitochondrial potential, higher = more signal; also: test concentration not given here
# [20] = resazurin metabolic signal in A549 cells – cell-based, resazurin fluorescence, 24 h, PK04 Diversity Set, profiling panel (AID 1171); conditions: A549 viability, higher = more signal, called active from +8 up or from −8 down; also: test concentration not given here
SMILES,z-score [1],composite z-score [2],z-score [3],z-score [4],z-score [5],z-score [6],z-score [7],z-score [8],z-score [9],z-score [10],z-score [11],z-score [12],z-score [13],z-score [14],z-score [15],z-score [16],z-score [17],z-score [18],z-score [19],z-score [20]
COC(=O)c1c2oc(c1C(=O)OC)C(=O)NC1(CCCCC1)c1cn(nn1)C[C@H](Cc1ccccc1)NC(=O)N[C@H](CO)CC2,2.35 (inactive),-0.258,1.66 (inactive),-0.265 (inactive),0.869 (inactive),0.285 (inactive),0.229,-0.463 (inactive),1.26 (inactive),-0.0346,0.947,-0.0442,0.22,0.813,1.17,0.537,0.691 (inactive),0.564,-0.887,1.09 (inactive)
CCC(CC)C(O)C1C=CC2C(=O)N(c3ccccc3)C(=O)C2N1Nc1ccccc1 (stereo not given),0.878 (inactive),0.947,4.73 (inactive),0.696 (inactive),0.301 (inactive),0.95 (inactive),-0.709,-0.588 (inactive),-3.29 (inactive),-3.4,0.857,-1.31,1.72,-0.127,-0.092,-1.48,-2.32 (inactive),0.0116,-0.403,0.328 (inactive)
COC(=O)[C@]1(Cc2ccccc2)N=C(c2ccc(OCCCO)cc2)O[C@@H]1c1ccccc1N=[N+]=[N-],-1.19 (inactive),-0.324,28 (active),24.7 (active),0.883 (inactive),4.33 (inactive),0.483,-0.936 (inactive),1.14 (inactive),0.0948,-2.41,0.574,-5.44,-3.61,-3.66,-2.75,-0.223 (inactive),-1.13,-2.9,-2.87 (inactive)
COc1cc(OC)c(C(O)C2C=CC3C(=O)NC(=O)C3N2Nc2ccccn2)cc1Br (stereo not given),-0.718 (inactive),-0.172,1.54 (inactive),0.783 (inactive),0.332 (inactive),0.876 (inactive),-0.732,-0.0691 (inactive),-2.81 (inactive),-2.05,0.837,-1.06,0.224,-0.459,-0.0109,-0.866,0.0212 (inactive),0.217,0.171,-0.924 (inactive)
COc1cc2c(cc1OC)CN(C(=O)[C@H]1[C@@H]3C(=O)O[C@@H](c4ccccc4)[C@@H](c4ccccc4)N3[C@@H](c3ccccc3OCCO)[C@]13C(=O)Nc1ccc(C#CCCO)cc13)CC2,-0.667 (inactive),0.112,3.11 (inactive),1.89 (inactive),1.89 (inactive),0.835 (inactive),-0.482,1.44 (inactive),1.26 (inactive),0.819,0.228,-0.538,-0.368,-0.217,-0.33,-0.641,0.451 (inactive),-0.377,-0.96,0.426 (inactive)
COCCOC(=O)N1C(=O)[C@@]2(c3cc(C#CC4(O)CCCCCC4)ccc31)[C@H](C(=O)Nc1nc3ccccc3s1)[C@H]1C(=O)O[C@H](c3ccccc3)[C@H](c3ccccc3)N1[C@@H]2c1ccc(OCCO)cc1,0.197 (inactive),0.411,2.97 (inactive),2.39 (inactive),1.73 (inactive),2.27 (inactive),0.481,0.566 (inactive),-0.595 (inactive),0.0214,-0.593,1.47,-0.15,-1.83,-2.56,-3.3,-0.438 (inactive),-0.635,-1.18,0.566 (inactive)
O=C(NC1CC1)[C@@H]1c2ccccc2C(=O)N(Cc2cc(F)cc(C(F)(F)F)c2)[C@H]1c1ccc(CO)cc1,-0.857 (inactive),-0.205,1.88 (inactive),0.115 (inactive),0.943 (inactive),0.0358 (inactive),-0.185,-0.0603 (inactive),0.463 (inactive),0.515,0.35,-0.392,-0.134,-1.65,0.88,0.86,-0.587 (inactive),0.0276,-0.232,1.36 (inactive)
C#CCN1[C@H](/C=C/C2CC2)[C@H](Cc2ccccc2)OC(=O)[C@@H]1Cc1ccccc1,-0.625 (inactive),-0.306,0.128 (inactive),0.224 (inactive),-0.491 (inactive),-0.16 (inactive),0.0807,-0.263 (inactive),-0.367 (inactive),-1.98,-0.627,0.0556,-0.0365,-2.65,-2.47,1.31,-0.0709 (inactive),-0.294,-0.719,2.37 (inactive)
CCCCC(O)C1C=CC2C(=O)N(C)C(=O)C2N1N1CCCCC1 (stereo not given),-1.43 (inactive),0.384,0.537 (inactive),0.917 (inactive),0.155 (inactive),1.47 (inactive),-0.751,-0.353 (inactive),0.133 (inactive),-1.03,-1.19,-0.579,-0.267,-0.73,-0.173,-1.59,-0.686 (inactive),0.135,-0.026,-0.377 (inactive)
